High-throughput results: PubChem, several laboratories
CD11b adhes enh: increases human CD11b/CD18 adhesion to fibrinogen | P05107+P11215 | K562 CD11b/CD18 adhesion to fibrinogen, ATPlite luminescence | activation, % at 10 µM | 93,000 compounds, 0.07% hits | AID 1499;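 active = 10 µM primary screen giving 50% or more activity, confirmed by 40% or more on retest at that dose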
MRP reversal: compounds reversing MRP-mediated drug resistance; H69AR cells + 2 uM doxorubicin, CellTiter-Glo, 72 h; differential viability (reversal), % at 10 µM; 85,000 compounds, 0.04% hits; AID 602;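 active = viability drop by adding the cancer drug above about 55%, with treated viability meeting a 40% cutoff, limit read from the data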;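 also: larger differential means the compound sensitizes cells more to doxorubicin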
Phagocytosis inh: inhibitors of macrophage phagocytosis. AID 1029. inhibition, % at 5 µM. 110,000 compounds, 0.07% hits. J774A.1 macrophage IgG-bead phagocytosis, imaging;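 active = inhibition above the mean of the plate negative controls plus 5 SD, cut at about 13% in these data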;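 also: phagocytic index as fraction of beads internalized from green versus red external bead signal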
Mac1 fbg inh: blocks human CD11b/CD18 adhesion to fibrinogen. K562 CD11b/CD18 adhesion to fibrinogen, ATPlite luminescence; Mn2+ added to activate the integrin. inhibition, % at 10 µM. 93,000 compounds, 0.54% hits. AID 1497;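 active = primary inhibition of 50% or more at 10 µM, then 40% or more on retest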
MRP-1 activ: MRP-1 activation. AID 799. 140,000 compounds, 0.61% hits. viability increase, % at 10 µM. H69AR cells + doxorubicin, viability rescue, CellTiter-Glo;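 active = viability gain under doxorubicin at or above a set limit, the compound median plus 3 SD, cut at about 4.7% in these data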;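 also: MRP-1 overexpressing cells given doxorubicin 25 µM after compound pretreatment; 18-22 h compound pretreatment then 72 h with doxorubicin before readout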
Smad3 inh: inhibitors of human Smad3 transcription factor binding; TR-FRET Smad3/Dy647-FoxH1 peptide binding, europium anti-His; inhibition, % at 25 µM; 88,000 compounds, 0.29% hits;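 active = compounds that reduce the energy-transfer binding signal between the protein and its labelled peptide by more than half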
Target sequence (P84022 whole entry, looked up): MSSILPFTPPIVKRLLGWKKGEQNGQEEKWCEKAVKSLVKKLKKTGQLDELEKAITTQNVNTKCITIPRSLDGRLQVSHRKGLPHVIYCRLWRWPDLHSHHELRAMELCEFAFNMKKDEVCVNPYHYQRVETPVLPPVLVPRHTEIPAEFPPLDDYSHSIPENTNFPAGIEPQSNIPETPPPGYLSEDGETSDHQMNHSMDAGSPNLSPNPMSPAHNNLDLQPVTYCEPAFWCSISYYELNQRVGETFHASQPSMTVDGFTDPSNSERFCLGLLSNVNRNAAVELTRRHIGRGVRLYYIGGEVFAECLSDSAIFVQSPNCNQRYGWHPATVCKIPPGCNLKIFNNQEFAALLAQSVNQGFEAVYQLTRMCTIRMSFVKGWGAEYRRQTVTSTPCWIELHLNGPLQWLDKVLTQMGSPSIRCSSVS
Hits are given with their value; n = inactive; x = no result given; [ ] = dose if it differs, or a comment. An excerpt weighted towards active compounds, which were near 1.2% of everything screened.

SMILES | CD11b adhes enh | MRP reversal | Phagocytosis inh | Mac1 fbg inh | MRP-1 activ | Smad3 inh
Cc1cc(=O)[nH]c(SCC(=O)NCCc2ccccc2)n1 | n | n | n | n | n | 96
O=C(COc1ccc(Cl)cc1)NCc1nnc(SCC(=O)N2CCCc3ccccc32)o1 | n | n | n | n | n | n
CC(C)CN1C(=O)c2ccc(C(=O)Nc3ccccn3)cc2C1=O | n | x | n | n | n | x
COc1ccc2cc(-c3cc(C(=O)O)c4ccccc4n3)ccc2c1 | x | x | x | x | 6.5 | x
COC(=O)[C@@H]1O[C@H](SCCN)[C@@H](O)[C@H](O)[C@H]1O | x | x | x | x | x | n
O=C(O)c1cccc(N2C(=O)C3CC=C(Cl)CC3C2=O)c1 (stereo unspecified) | n | n | n | n | 10 | n
OCCN(CO)CO | x | x | x | x | x | n
COc1ccc(C(=O)Nc2ccc(C)cn2)c(OC)c1 | n | n | n | 76 | n | n
CN(C)Cc1cc(Cl)c(O)c(CN(C)C)c1 | x | x | x | x | x | n
COc1ccc(CNc2nc3c(c(=O)n(Cc4ccc(Cl)cc4)c(=O)n3C)n2C)cc1 | n | n | n | n | 5.5 | n
CC(C)(CN=C1NS(=O)(=O)c2ccccc21)CNC(=O)CN1C(=O)c2ccccc2C1=O | n | n | n | n | n | n
COc1ccccc1Cn1c2nc3ccccc3nc2c2c(=O)n(CC(C)C)cnc21 | x | n | x | x | x | n
Cc1cccc(-c2cc3nc(-c4ccccc4)cc(N4CCC5(CC4)OCCO5)n3n2)c1 | x | n | x | x | n | n
C=CCN(C(=O)Nc1ccc(F)cc1)C1CC(=O)N(c2ccc(OC)cc2)C1=O (stereo unspecified) | n | n | n | n | n | n
CC(C)(C)NC(=O)COC(=O)c1snc(C(=O)NC2CCCCC2)c1N | n | n | n | n | n | n
N=C(N)SCc1ccccn1 | x | x | n | x | 6.3 | x
NNS(=O)(=O)c1cc(C(=O)O)cc(C(=O)O)c1 | x | x | x | x | x | n
N#CC1=C(N)NC(SCC(=O)c2ccc(Cl)cc2)=C(C#N)C12CCCC2 | n | n | x | 64 | n | n
Cn1c(=O)c(NCCO)c2c3c(cccc31)C(=O)c1ccccc1-2 | n | n | n | n | n | n
O=S(=O)(Nc1nc2ccccc2nc1N1CCN(c2ccccn2)CC1)c1ccc(Cl)cc1 | n | x | n | 102 | n | x
Cc1nn(-c2ccccc2)c(C)c1C(=O)OCC(=O)c1c(N)n(CC(C)C)c(=O)n(C)c1=O | n | n | n | 65 | n | n
COc1ccc(CN=C2NC(=O)CC(C(=O)Nc3ccc(F)cc3)S2)cc1 (stereo unspecified) | n | x | n | n | 6.7 | x
COc1ccc(OC)c(Nc2nc(N)nc(-c3cc4ccccc4o3)n2)c1 | n | n | 35.9 | n | n | n
O=c1c2ccc(Cl)cc2nc(-c2cccc(C(F)(F)F)c2)n1O | n | x | n | 69 | n | x
COC(=O)CSC1=NS(=O)(=O)c2ccccc21 | n | n | n | n | n | n
SMILES | CD11b adhes enh | MRP reversal | Phagocytosis inh | Mac1 fbg inh | MRP-1 activ | Smad3 inh
Cc1cccc(NC(=O)Cn2c(=O)n(Cc3ccco3)c(=N)c3c4c(sc32)COC(C)(C)C4)c1 | n | n | n | n | 9.4 | n
CC1CCN(c2nc(-c3ccccc3O)nc3ccccc23)CC1 | x | n | x | x | n | n
O=S1(=O)CCN(c2ccccc2CC(c2c[nH]c3ccccc23)c2c[nH]c3ccccc23)CC1 | x | x | x | x | x | 88
Cc1c(C)c2cc(Cl)c(O)c(CN(C)C)c2oc1=O | n | n | n | n | n | n
Cc1nc(N2CCN(Cc3ccc4c(c3)OCO4)CC2)nc2c1C(=O)CC(c1ccco1)C2 (stereo unspecified) | n | x | n | n | n | n
COc1ccc(NC(=O)C2C(=O)NC3(C)CC2c2ccccc2O3)cc1 (stereo unspecified) | n | n | n | n | 4.9 | n
Cc1ccc(-c2cc(C(F)F)n3ncc(C(=O)Nc4c(C)nn(Cc5c(Cl)cccc5Cl)c4C)c3n2)cc1 | 116 | x | n | n | n | x
Cc1ccc(NC(=O)CC2S/C(=N/c3nccs3)N(C)C2=O)c(C)c1 (stereo unspecified) | n | n | x | n | n | n
CCCCOC(=O)c1ccc(NC(=O)/C=C/c2cccs2)cc1 | n | x | n | n | 4.8 | x
COC(=O)c1ccc(COC(=O)c2[nH]c(C)c(C(C)=O)c2C)o1 | n | n | n | 76 | n | n
